In all, about 310,000 compounds went through this assay and about 14,000 (4.5%) showed an effect of 50% or more. The effect is printed as a negative number. For the sample, strong results were picked, then their nearest neighbours and some compounds at random.
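Also: peak tail current of the secondary pulse compared with the same well before compound.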

The target of this assay is human ether-à-go-go-related gene (hERG) potassium channel (human, UniProt Q12809). Put plainly: primary screen, population patch clamp on CHO cells stably expressing hERG; higher = less effect of the substance.
Sequence of human ether-à-go-go-related gene (hERG) potassium channel (Q12809 whole entry, looked up): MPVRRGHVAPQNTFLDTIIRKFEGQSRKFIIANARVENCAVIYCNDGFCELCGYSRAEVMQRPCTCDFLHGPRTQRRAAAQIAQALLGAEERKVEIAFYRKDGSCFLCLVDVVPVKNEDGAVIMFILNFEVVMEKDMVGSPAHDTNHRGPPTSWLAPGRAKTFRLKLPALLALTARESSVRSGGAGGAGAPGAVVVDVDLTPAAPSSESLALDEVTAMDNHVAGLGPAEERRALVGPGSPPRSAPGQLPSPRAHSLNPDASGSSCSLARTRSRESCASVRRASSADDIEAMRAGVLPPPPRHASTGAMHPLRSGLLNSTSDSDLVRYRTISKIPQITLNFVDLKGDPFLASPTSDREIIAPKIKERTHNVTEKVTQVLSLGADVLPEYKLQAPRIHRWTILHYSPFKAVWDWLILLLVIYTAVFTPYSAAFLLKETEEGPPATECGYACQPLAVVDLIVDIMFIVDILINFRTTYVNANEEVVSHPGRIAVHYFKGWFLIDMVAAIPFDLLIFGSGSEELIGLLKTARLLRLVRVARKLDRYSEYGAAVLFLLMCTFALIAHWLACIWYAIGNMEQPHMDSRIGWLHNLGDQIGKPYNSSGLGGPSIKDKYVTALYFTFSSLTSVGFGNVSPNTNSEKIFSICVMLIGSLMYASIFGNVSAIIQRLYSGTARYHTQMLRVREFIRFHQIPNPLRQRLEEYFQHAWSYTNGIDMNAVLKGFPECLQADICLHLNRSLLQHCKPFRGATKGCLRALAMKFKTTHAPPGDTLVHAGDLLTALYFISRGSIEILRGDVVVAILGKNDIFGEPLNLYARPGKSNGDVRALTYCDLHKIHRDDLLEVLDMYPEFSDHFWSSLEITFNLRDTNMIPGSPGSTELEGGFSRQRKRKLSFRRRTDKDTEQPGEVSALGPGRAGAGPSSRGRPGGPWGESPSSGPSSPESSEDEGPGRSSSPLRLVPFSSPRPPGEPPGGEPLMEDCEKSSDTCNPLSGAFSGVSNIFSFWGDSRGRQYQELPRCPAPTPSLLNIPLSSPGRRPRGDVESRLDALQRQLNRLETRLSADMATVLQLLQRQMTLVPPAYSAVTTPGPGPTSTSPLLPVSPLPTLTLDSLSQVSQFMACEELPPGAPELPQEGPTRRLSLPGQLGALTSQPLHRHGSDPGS
For `O=C(CCc1nnc2ccc(NCc3ccco3)nn12)N1CCN(c2ccc(F)cc2)CC1`, the “hERG current change (%, negative = inhibition) at 10uM” value is recorded as -46.7%.

Regarding `N#CCCN(CCC#N)C(=O)C1c2ccccc2Oc2ccccc21`, the “hERG current change (%, negative = inhibition) at 10uM” value is given as 14.4%. The value for `O=C(Nc1ccccc1)C1CCN(S(=O)(=O)c2cccs2)CC1` was -16.4%. Then `COc1ccc(CCn2c(=N)c(C(=O)NCCN3CCOCC3)cc3c(=O)n4cccc(C)c4nc32)cc1OC`, with -97.8%.

With `Cc1ccc([N+](=O)[O-])cc1NC(=O)c1cccs1`, the “hERG current change (%, negative = inhibition) at 10uM” value is on record as 18.4%. The value for `O=C(Nc1ccc(N2CCN(C(=O)c3ccccc3)CC2)c(Cl)c1)c1ncn[nH]1` was -5.79%; that for `CCN(C(=O)c1ccnn1C)c1ccccc1` was 4.75%; that for `COc1cccc(CN2CCN(Cc3cc4ccccc4[nH]3)CC2CCO)c1` (stereo not shown) was -59.7%. Consider `O=[N+]([O-])c1ccc(Cc2nnc(-c3ccccc3Cl)o2)cc1`, for which the “hERG current change (%, negative = inhibition) at 10uM” value is -15.5%. With `O=C(COC(=O)C1CCCCC1)Nc1ccc(N2CCCCC2)cc1`, the “hERG current change (%, negative = inhibition) at 10uM” value worked out at 2.16%. The value for `O=C(COc1ncnc2ccc(Br)cc12)NC1CCCC1` was 2.91%; that for `O=C(CNC(=O)c1ccccc1)OCc1ccc([N+](=O)[O-])cc1` was -33.9%; that for `C=C[C@]1(C)C=C2CCC3[C@](C)(CCC[C@@]3(C)C(=O)O)C2CC1` (stereo partly shown) was 13.3%. The value for `CCCCn1c(C(C)NC(=O)CC)nc2ccccc21` (stereo not shown) was -21.9%. The value for `Cc1cc(C)c2c(CN3CCOCC3)cc(=O)oc2c1` was -7.28%; that for `O=C1CCC/C(=N/NC(=O)c2sc3ccccc3c2Cl)C1` was 5.82%; that for `O=c1c2c3c(sc2n(CCN2CCOCC2)c(=O)n1Cc1ccco1)CCCCC3` was -44.3%.

For `CC1CC(C)CN(CCCNC(=O)c2csc3c2CCCC3)C1` (stereo not shown), the “hERG current change (%, negative = inhibition) at 10uM” value is on record as -65%. The value for `CC1CCN(C(=O)c2[nH]cnc2C(=O)N2CCN(C(=O)OC(C)(C)C)CC2)CC1` was 19%; that for `COc1cc2c(cc1OC)CN(Cc1cc(OC)c(O)c(OC)c1)CC2` was -14%. As for `COCCNC(=O)CCc1nc2cccnc2n1Cc1ccc(OC)cc1`, the “hERG current change (%, negative = inhibition) at 10uM” value was 8.65%. The value for `Oc1cccc(/C=N/Nc2ccc(Cl)nn2)c1O` was 8.72%. Then `CCN(CC)S(=O)(=O)c1ccc(N(C)C)c(NC(=O)CSCc2c(C)noc2C)c1`, with -60.4%. The value for `c1ccc(CSc2nnc(-c3ccco3)n2Cc2ccco2)cc1` was -34.6%. Consider `NS(=O)(=O)c1ccc(CCNC(=O)c2cc(-c3ccccc3)nc3ccccc23)cc1`, for which the “hERG current change (%, negative = inhibition) at 10uM” value amounted to -10.4%. Then `Cl.NS(=O)(=O)c1ccc(CCNC/C=C/c2ccccc2)cc1`, with -48.7%; and `Cc1cccc(NS(=O)(=O)c2csc(C(N)=O)c2)c1`, with 8.92%. The value for `CCOCCn1c(SC(C)C(C)=O)nc2c1c(=O)[nH]c(=O)n2C` (stereo not shown) was -42.8%. Then `COc1ccc2c(CC(=O)NCCN3C(=O)S/C(=C\c4cccnc4)C3=O)coc2c1`, with -9.62%; and `COc1ccc(C(CNC(=O)c2cc3ccccc3o2)N2CCCCC2)cc1` (stereo not shown), with -51.6%.

For the compound `O=C(CS(=O)(=O)Cc1ccccc1)Nc1ccccc1Cl`, the “hERG current change (%, negative = inhibition) at 10uM” value is on record as 1.09%.

Consider `O=C(OCc1ccccc1)c1cc(S(=O)(=O)N2CCCCC2)ccc1N1CCOCC1`, for which the “hERG current change (%, negative = inhibition) at 10uM” value is -27.3%.

Regarding `Br.Clc1ccc2nc(CN3CCCCC3)cn2c1`, the “hERG current change (%, negative = inhibition) at 10uM” value is reported as -32.7%. For the compound `CC(=O)N1CCC(O)(c2cccc(C(F)(F)F)c2)CC1`, the “hERG current change (%, negative = inhibition) at 10uM” value was 12.7%.

Consider `CC(C)Cn1c(N)c(C(=O)COC(=O)CCNS(=O)(=O)c2ccccc2)c(=O)n(C)c1=O`, for which the “hERG current change (%, negative = inhibition) at 10uM” value came to -48.4%. Then `OCC1(Cc2ccc(Cl)cc2)CCN(Cc2ccc(F)c(F)c2)CC1`, with -68.6%. The value for `Cc1cccc(CN2CCc3c(OCC(=O)NCc4ccco4)cccc3C2=O)c1` was -51.2%. For `Cc1cc(C)c(S(=O)(=O)N2CCN(c3ccc([N+](=O)[O-])c(-n4nc(C)cc4C)c3)CC2)c(C)c1`, the “hERG current change (%, negative = inhibition) at 10uM” value was -7.91%.

For the compound `O=C(CCS(=O)(=O)c1ccc(Cl)cc1)N1CCN(c2ccccc2F)CC1`, the “hERG current change (%, negative = inhibition) at 10uM” value came to -12.2%.

In the case of `CC(CCc1ccccc1)NC(=O)c1ccc(-n2cncn2)c([N+](=O)[O-])c1` (stereo not shown), the “hERG current change (%, negative = inhibition) at 10uM” value was -70.9%. Consider `CCCCCn1c(CN2CCN(Cc3ccccc3)CC2)nc2c1c(=O)[nH]c(=O)n2C`, for which the “hERG current change (%, negative = inhibition) at 10uM” value is -72.3%. With `Cc1ccc(S(=O)(=O)NCCSc2nnnn2C)cc1`, the “hERG current change (%, negative = inhibition) at 10uM” value is listed as -2.53%. The value for `NC(=O)C1CCN(CC(=O)Nc2cccnc2Cl)CC1` was 19.4%; that for `COc1ccc(Cl)c2sc(N(CCN(C)C)C(=O)CCS(=O)(=O)c3ccc(C)cc3)nc12.Cl` was -7.51%; that for `O=C(NC1CC1)c1sccc1-n1cccc1` was 8.56%.

In the case of `CCOc1ccc(NC(=O)CN(C)C(=O)CCCc2c[nH]c3ccccc23)cc1OCC`, the “hERG current change (%, negative = inhibition) at 10uM” value is -3.25%. The value for `COc1ccc2cc3cc(C(=O)NCc4ccccn4)oc3nc2c1` was 12.1%. The value for `O=C(O)Cn1c(=O)c2c(c3ccccc31)CCC2` was 11.9%; that for `C/C=C/C=C/C(=O)N1CC2(CC(c3cccc(NC(=O)/C=C/C)c3)=NO2)C[C@@H]1C(N)=O` (stereo partly shown) was 2.75%; that for `COc1ccc(C(CCN2CCCCC2)c2c(O)cc(OC)cc2OC)cc1` (stereo not shown) was -75.2%. For the compound `Cc1cc(CNC(=O)CC2C(=O)NCCN2Cc2ccc(-c3ccccc3)cc2)nn1C` (stereo not shown), the “hERG current change (%, negative = inhibition) at 10uM” value was -4.68%. The value for `Cl.Fc1ccc(COc2ccc(Br)cc2CNCc2ccncc2)cc1` was -74.7%; that for `COc1cccc(CN2CCN(C3CCN(c4ccccc4F)CC3)CC2CCO)c1` (stereo not shown) was -74.9%. Then `COc1ccc(OC)c(S(=O)(=O)N(C)CC(=O)N2CCOCC2)c1`, with 11.3%. The value for `CS(=O)(=O)c1ccc(Cl)c(NC(=O)CSc2nc3ccccc3c(=O)n2CCCN2CCOCC2)c1` was -47.7%; that for `COc1ccc(C(=O)c2nccc3cc(OC)c(OC)cc23)cc1OC` was 6.21%; that for `COc1ccc(/C=C(\NC(=O)c2ccccc2)C(=O)OCC2CCCN3CCCCC23)cc1OC` (stereo not shown) was -40.7%. As for `Cc1ccc2nc3c(cc(C(=O)NCC4CCCO4)c(=N)n3CCCOC(C)C)c(=O)n2c1` (stereo not shown), the “hERG current change (%, negative = inhibition) at 10uM” value is given as -71.8%.

In the case of `COc1ccccc1S(=O)(=O)Cc1ccc(C(=O)NCCN2CCCCCC2)o1`, the “hERG current change (%, negative = inhibition) at 10uM” value is on record as 2.78%. Then `CN(C)c1ccc(NC(=O)CN2CCN(c3ccc(F)cc3)CC2)cc1`, with -4.56%. The value for `Cc1cc(C)n2c(Br)c(CSc3nc4ccccc4o3)nc2n1` was -63.9%. On to `CCOc1ccc(OCC(=O)OCC(=O)N2CCN(C(=O)c3ccco3)CC2)cc1`, for which the “hERG current change (%, negative = inhibition) at 10uM” value was -21.9%. Then `COc1cccc(CN2CC=C(c3ccc(F)cc3)CC2)c1`, with -26.5%. The value for `O=C(CSc1nc2c(c(=O)n1-c1ccc(F)cc1)SCC2)Nc1ccc2c(c1)OCO2` was -2.35%. The value for `CN(C)c1ccc(NC(=O)CSc2nnc(-c3ccco3)c(-c3ccco3)n2)cc1` was 6.58%. Turning to `CCOCCOc1nc(C)cc(C)c1S(=O)(=O)c1ccccc1C`, the “hERG current change (%, negative = inhibition) at 10uM” value is on record as -4.15%.

On to `COc1ccc(N(CC(=O)NCc2ccc3c(c2)OCO3)S(C)(=O)=O)cc1OC`, for which the “hERG current change (%, negative = inhibition) at 10uM” value is recorded as 1.12%. Consider `O=C(COc1ccccc1)NNc1nc2c(F)cccc2s1`, for which the “hERG current change (%, negative = inhibition) at 10uM” value was 32.6%.

As to `NC(=O)CSc1nc(-c2ccccc2)nc2c1CCCC2`, the “hERG current change (%, negative = inhibition) at 10uM” value was found to be 5.92%. Then `O=C(CN1CCN(C(=O)c2ccco2)CC1)Nc1ccc(Cl)c(S(=O)(=O)N2CCOCC2)c1`, with -25.6%; and `COc1ccc(C(=O)NNC(=O)C(=O)N2CCCCC2)cc1OC`, with 59.5%.

Consider `c1ccc(Cn2c3ccccc3c3nnc(SCCN4CCCCC4)nc32)cc1`, for which the “hERG current change (%, negative = inhibition) at 10uM” value is listed as -67.7%. The value for `CN1C(=O)C(=Cc2ccc(N3CCCCCC3)o2)C(=O)N(C)C1=S` was 6.46%. The value for `Br.CCCCCCN1Cc2ccccc2C1` was -39.3%; that for `CCOC(=O)CC(NC(=O)c1cc2ccccc2oc1=O)c1cccc([N+](=O)[O-])c1` (stereo not shown) was -58.5%; that for `O=C(CCCCCn1c(=O)[nH]c2ccccc2c1=O)N1CCN(Cc2ccc3c(c2)OCO3)CC1` was -71.7%. The value for `CC1CCc2c(sc3nc(CN4CCOCC4)nc(N4CCc5ccccc5C4)c23)C1` (stereo not shown) was -8.23%. For the compound `COc1ccc(C(=O)C2CCN(CC(=O)NCc3ccccc3)CC2)cc1`, the “hERG current change (%, negative = inhibition) at 10uM” value was -46.3%.

On to `Cc1ccc2nc(-c3ccc4c(c3)OCCO4)cn2c1`, for which the “hERG current change (%, negative = inhibition) at 10uM” value was -16%. The value for `NC(=O)CSc1nccn1Cc1ccccc1` was 7.57%. Then `Cc1c(C(=O)N2CCCc3ccccc32)oc2ccc(S(=O)(=O)N3CCOCC3)cc12`, with -44.2%; and `CCOC(=O)c1c(CN2CCN(CC#N)CC2)n(C)c2cc(Br)c(OC)cc12`, with 10.9%. The value for `COC(=O)c1ccc(/C=N\NC(=O)CC(=O)NCCc2ccccc2)cc1` was 19.8%. `CN(C)c1ccc(-c2nc3cc(N)ccc3o2)cc1`: the “hERG current change (%, negative = inhibition) at 10uM” value is reported as 6.31%. On to `Cc1cc(C(=O)NC2CC2)c2ccccc2n1`, for which the “hERG current change (%, negative = inhibition) at 10uM” value is 19.9%. The value for `Cc1cccc(Nc2ccc(NCc3ccccc3)nn2)c1` was -51.8%.

With `CCCn1c(SCC(=O)N2CCN(c3ccc(OC)cc3)CC2)nc2c1c(=O)n(C)c(=O)n2C`, the “hERG current change (%, negative = inhibition) at 10uM” value is given as -36%.

As to `COc1ccc(-c2[nH]ncc2CN(C)Cc2cnccn2)c(OC)c1`, the “hERG current change (%, negative = inhibition) at 10uM” value is listed as 14%.

Take `Cc1cc(-c2nn(C)c(=O)c3ccccc23)cc(C)c1O`: the “hERG current change (%, negative = inhibition) at 10uM” value is on record as 0.868%. The value for `O=C(NCCS(=O)(=O)N1CCN(c2cccc(Cl)c2)CC1)c1cc(=O)c2ccccc2o1` was 5.36%.

`Cc1ccsc1C(=O)C1CCCN(Cc2cn(C)nc2-c2ccccc2)C1` (stereo not shown): the “hERG current change (%, negative = inhibition) at 10uM” value is reported as -32.1%.
